Source: PubChem
A selection: hits, their analogues and other compounds. The true share with any hit is near 2.4%.
PABP FP inh: PABP poly(A) RNA binding inhibitors, primary screen, biochemical, fluorescence polarization, uHTS; hit rate 1% among 290,000; inhibition, % at 35 µM; AID 2014, 2009;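 note: calls also rest on retests at 20 µM and on dose response follow-up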
PERK inh: block of dimerizer-induced PERK translation repression, primary screen, PERK inhibitor project, CHO PERK-DD cells, SEAP luminescence, HTS; Eukaryotic translation initiation factor 2-alpha kinase 3 (Homo sapiens), Q9NZJ5; CHO PERK-DD fusion, SEAP luminescence translation reporter; inhibition, % at 5.6 µM; hit rate 0.17% among 220,000;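 active = inhibition above the mean inhibition of all tested compounds plus 3 SD, set separately per screening campaign, cut at about 2.9% in these data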;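 note: PERK kinase domain activated by AP20187 dimerizer at 100 nM; 0% = DMSO with dimerizer and 100% = rapamycin at 8.4 µM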
eIF4E 4G PPI: eIF4E–eIF4G protein interaction inhibitors, primary screen, biochemical, uHTS, TR-FRET, eIF4GI fragment; Eukaryotic translation initiation factor 4E (Mus musculus) + Eukaryotic translation …; TR-FRET eIF4E-eIF4GI(517-606) binding, 2 h; inhibition, % at 21.7 µM; hit rate 0.37% among 220,000; AID 782, 2007;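 active = inhibition above about 30%, limit read from the data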;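 note: 0% = full FRET control wells and 100% = background wells lacking eIF4GI fragment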
MLLE-PAM2 inh: inhibitors of PABP1 MLLE–PAM2 peptide binding, primary screen, biochemical, fluorescence polarization, FITC-PAM2, GST-MLLE. Polyadenylate-binding protein 1 (Homo sapiens), P11940. inhibition, % at 20 µM. hit rate 0.36% among 360,000. AID 588489, 2011; in the data active = inhibition above about 35%, passing the limit was not always enough;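 note: plate controls were DMSO wells with GST-MLLE for no effect and wells lacking GST-MLLE protein for full effect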
eIF4H inh: human eIF4H binding inhibitors, primary screen, translation initiation inhibitor project, biochemical, uHTS, fluorescence polarization. Eukaryotic translation initiation factor 4H (Homo sapiens), Q15056. eIF4H fluorescence polarization binding assay. inhibition, % at 35 µM. hit rate 0.94% among 290,000. AID 2012, 2009;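 note: calls also rest on retests at 20 µM and on dose response follow-up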
M18AAP inhibitor: PfM18AAP inhibitors, malaria aminopeptidase, primary screen, biochemical, QFRET, recombinant enzyme; M18 aspartyl aminopeptidase (Plasmodium falciparum 3D7); H-Glu-NHMec fluorogenic cleavage; inhibition, % at 7.35 µM; hit rate 1.2% among 290,000;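 active = inhibition above the campaign mean inhibition over all tested compounds plus 3 SD, cut at about 28% in these data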;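 note: 0% = plate median of test compound wells and 100% = 2 mM ZnCl2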
Numbers without * were called inactive; ? = inconclusive; nt = no result shown; + = active, no number; ! = not confirmed by another sample. Unless noted, the rule behind the calls is not given here.

SMILES | PABP FP inh | PERK inh | eIF4E 4G PPI | MLLE-PAM2 inh | eIF4H inh | M18AAP inhibitor
COc1cccc(OC)c1C(=O)Nc1nc2cc3c(cc2s1)OCO3 | -3 | 0 | -8 | -1 | -3 | 9
CN1CCc2c(sc(/N=C/c3ccco3)c2C(N)=O)C1 | 57* | 2 | -2 | 3 | 68* | 17
Nc1nc(Cl)nc2c1ncn2[C@@H]1O[C@H](CO)[C@@H](O)[C@H]1O | 8 | 5.6* | -3 | 3 | -2 | -5
O=[N+]([O-])/C(C(Cl)=C(Cl)Cl)=C(/Sc1ccccc1)N1CCCCC1 | -2 | 0 | 0 | 22 | -10 | 5
CN[C@H]1CCc2cc(OC)c(OC)c(OC)c2-c2ccc(N(C)CC(OC)OC)c(=O)cc21 | 7 | nt | nt | 10 | 2 | 13
COc1ccc(N(CC(=O)NCc2ccccc2)C(=O)CCC(=O)Nc2cc(C)ccn2)c(OC)c1 | -2 | 0 | 88* | 12 | 1 | -2
CC1(C)Cc2nc3sc(C(=O)NCCCO)c(N)c3cc2CS1 | 0 | 2 | -7 | 8 | 7 | 16
CC1(C)Cc2c(sc3c2C2=NCCN2C=N3)CS1 | 3 | 0 | 3 | 2 | -10 | -8
O=C(NCCN1CCOCC1)c1ccccc1OCc1ccccc1 | nt | nt | nt | 9 | nt | nt
COc1ccc(NC(=O)COc2coc(CN3CCN(c4ccccc4)CC3)cc2=O)cc1 | nt | nt | nt | 14 | nt | nt
O=C(C[n+]1cccc(CO)c1)Nc1nc2ccccc2s1 | -1 | 3 | -3 | 14 | 7 | -1
Cc1cc(C)nc(NN2C(=O)/C(=C/c3ccc(O)cc3)SC2=S)n1 | 76* | 1 | 2 | -125 | ? | 30*
COc1ccc(C(C)(C)C)cc1NC(=O)CSc1ncn[nH]1 | nt | nt | nt | -5 | nt | nt
COC(=O)c1cc(OCC(=O)Nc2ccc3c(c2)CCC3)cc(C(=O)OC)c1 | nt | nt | nt | 1 | nt | nt
O=C(O)/C=C/c1cccnc1 | 13 | 0 | -1 | 14 | 4 | -5
C=CCn1c(O)c(N=NC(=S)Nc2ccccc2F)c2cc(S(=O)(=O)N3CCOCC3)ccc21 | 1 | -1 | 1 | 42* | 0 | 6
COCC(C)n1c(SCC(=O)NC(=O)Nc2ccc3c(c2)OCCO3)nc2ccccc2c1=O (stereo unspecified) | -4 | -1 | -13 | -37 | -4 | -4
COc1cc(/C=N/Nc2nc(-c3ccc(S(=O)(=O)N(C)C)cc3)cs2)ccc1O | -6 | -2 | 44* | -16 | -2 | 14
Cc1c(C(=O)OCCOC(C)C)[nH]c2c1C(=O)CC(c1ccco1)C2 (stereo unspecified) | -7 | 1 | -2 | -4 | 59* | -12
COCCCNC(=S)NC1CC2CCCC(C1)N2Cc1ccco1 (stereo unspecified) | -2 | 1 | 5 | -16 | -1 | -3
COc1ccc(OC)c(/C=c2\sc3nc(-c4cccs4)nn3c2=O)c1 | 0 | 1 | -16 | 35 | ? | -7
Cc1ccc(S(=O)(=O)NC2=C(N3CCN(c4ccccc4F)CC3)C(=O)c3ccccc3C2=O)cc1 | 39 | 0 | -8 | 38*! | 10 | -11
Cc1ccc(OCC(=O)N2CCN(C(=O)c3cccs3)CC2)cc1 | 67* | 0 | -2 | 3 | + | -2
CC(C)(C)C(=O)Nc1c2c(nn1-c1ccc(F)cc1)CSC2 | 4 | nt | nt | 37* | 5 | -3
COc1ccc(CCNc2nc(C)cc(=O)[nH]2)cc1OC | nt | 0 | nt | 23 | nt | 3
CCOc1ccccc1OCc1nn2c(COc3ccccc3)nnc2s1 | 2 | 0 | 32* | 25 | -7 | 13
CN1/C(=C/c2cccc[n+]2C)Sc2ccccc21 | 66* | nt | nt | -140 | -2 | 4
COCC1CCCC1OS(N)(=O)=O (stereo unspecified) | 5 | nt | nt | 25 | -5 | 0
COc1ccccc1N(CC(=O)NCc1ccco1)S(=O)(=O)c1ccc(C)cc1 | 73* | nt | nt | 18 | 87* | 23
